This is an account of results in PubChem BioAssay (NCATS).

Results filed as inconclusive are left out. Unmarked numbers belong to inactive results. Activity calls are given as the source filed them. Calls follow the shape of the full dose curve; tested in HEK293 reporter line.

Assay [1] can be described thus: qHTS for Inhibitors of the Functional Ribonucleoprotein Complex (vRNP) of Lassa (LASV) Arenavirus: LASV Primary Screen - GLuc reporter signal (AID 1347082). Also: nearly all actives have a fitted effect of over 60% in size. Background: qHTS replaces the single test concentration by a dilution series.
Assay [2] can be described thus: qHTS for Inhibitors of the Functional Ribonucleoprotein Complex (vRNP) of Lassa (LASV) Arenavirus: Viability assay - alamar blue signal for LASV Primary Screen (AID 1347083). Also: nearly all actives have a fitted effect of over 80% in size.
The nature of assay [3]: qHTS for Inhibitors of the Functional Ribonucleoprotein Complex (vRNP) of Lymphocytic Choriomeningitis Arenaviruses (LCMV): Viability assay - alamar blue signal for LCMV Primary Screen (AID 1347085). Also: nearly all actives have a fitted effect of over 80% in size.
Also: series mostly up to about 57 µM.

`COc1ccc(C(=O)c2ccccc2O)c(O)c1`: the Potency entry in assay [1], in assay [2] and in assay [3] was “inactive” throughout.

Turning to `C[C@]12C=CC(=O)C=C1[C@@H](F)C[C@@H]1[C@@H]2[C@@H](O)C[C@@]2(C)[C@H]1CC[C@]2(O)C(=O)CO`, the Potency entry in assay [1], in assay [2] and in assay [3] was “inactive” throughout.

As to `COc1c2occc2c(OC)c2c(=O)cc(C)oc12`, the Potency result in assay [1], in assay [2] and in assay [3] was “inactive” throughout.

As to `C[C@H](NC(CCc1ccccc1)C(=O)O)C(=O)N1CCC[C@H]1C(=O)O` (stereo partly specified), the Potency result in assay [1], in assay [2] and in assay [3] was “inactive” in each case.

Regarding `CN(C)CCOC(=O)COc1ccc(Cl)cc1`, the Potency entry in assay [1], in assay [2] and in assay [3] was “inactive” throughout.

In the case of `Nc1ncnc2c1ncn2[C@@H]1O[C@H](COP(=O)(O)O)[C@@H](O)[C@H]1O`, the Potency result in assay [1], in assay [2] and in assay [3] was “inactive” in each case.

As for `NS(=O)(=O)c1cc(C(=O)NN2C[C@H]3[C@H]4CCC(C4)[C@H]3C2)ccc1Cl`, the Potency result in assay [1], in assay [2] and in assay [3] was “inactive” each time.

On to `CCCc1c(OCCCCc2nn[nH]n2)ccc(C(C)=O)c1O`, for which the Potency result in assay [1], in assay [2] and in assay [3] was “inactive” in each case.

Consider `CC12CCC(CC1)C(C)(C)O2`, for which the Potency entry in assay [1], in assay [2] and in assay [3] was “inactive” each time.

In the case of `CN1CC(=O)NC1=N`, the Potency result in assay [1], in assay [2] and in assay [3] was “inactive” each time.

Turning to `C[C@]12C=CC(=O)C=C1CC[C@@H]1[C@@H]2C(=O)C[C@@]2(C)[C@H]1CC[C@]2(O)C(=O)CO`, the Potency result in assay [1], in assay [2] and in assay [3] was “inactive” throughout.

As to `O=c1cc[nH]c(=O)[nH]1`, the Potency result in assay [1], in assay [2] and in assay [3] was “inactive” throughout.

For the compound `CC(CN(C)C)C(C)(O)Cc1ccc(Cl)cc1` (stereo unspecified), the Potency entry in assay [1], in assay [2] and in assay [3] was “inactive” each time.

Regarding `COc1ccc(CCN(C)CCCN2CCc3cc(OC)c(OC)cc3CC2=O)cc1OC`, the Potency entry in assay [1], in assay [2] and in assay [3] was “inactive” in each case.

`CCOC(=O)c1ccccc1O`: the Potency entry in assay [1], in assay [2] and in assay [3] was “inactive” in each case.

Take `O=C(O)c1ccccc1Nc1cccc(C(F)(F)F)c1`: the Potency entry in assay [1], in assay [2] and in assay [3] was “inactive” throughout.

In the case of `CCN(CC)CCNC(=O)c1ccc(N)cc1`, the Potency result in assay [1], in assay [2] and in assay [3] was “inactive” in each case.

In the case of `Cc1onc(-c2c(Cl)cccc2Cl)c1C(=O)Cl`, the Potency entry in assay [1], in assay [2] and in assay [3] was “inactive” each time.

For `CC(C)(C)NC[C@H](O)COc1cccc2c1CCCC2=O`, the Potency result in assay [1], in assay [2] and in assay [3] was “inactive” each time.

Take `O=c1cc[nH]c(=S)[nH]1`: the Potency result in assay [1], in assay [2] and in assay [3] was “inactive” each time.

As to `CC(C)CCOC(=O)c1ccc(N(C)C)cc1`, the Potency entry in assay [1], in assay [2] and in assay [3] was “inactive” each time.

For `NC(=O)c1ncn([C@@H]2O[C@H](CO)[C@@H](O)[C@H]2O)c1O`, the Potency result in assay [1], in assay [2] and in assay [3] was “inactive” in each case.

As for `NC(=O)COCCN1CCN(C(c2ccccc2)c2ccc(Cl)cc2)CC1` (stereo unspecified), the Potency result in assay [1], in assay [2] and in assay [3] was “inactive” each time.

Turning to `CS(=O)(=O)c1ccc([C@@H](O)[C@@H](CO)NC(=O)C(Cl)Cl)cc1`, the Potency result in assay [1], in assay [2] and in assay [3] was “inactive” throughout.

For the compound `CCS(=O)(=O)c1ccc(OC)c(C(=O)OC)c1`, the Potency entry in assay [1], in assay [2] and in assay [3] was “inactive” in each case.

`O=C(O)CCCC[C@@H]1SC[C@@H]2NC(=O)N[C@@H]21`: the Potency entry in assay [1], in assay [2] and in assay [3] was “inactive” in each case.

As to `Cc1coc2ccccc2c1=O`, the Potency result in assay [1], in assay [2] and in assay [3] was “inactive” in each case.

With `C[C@@H](CN1CC(=O)NC(=O)C1)N1CC(=O)NC(=O)C1`, the Potency result in assay [1], in assay [2] and in assay [3] was “inactive” in each case.

On to `CCCCCCCCCCCCCCCC(=O)NCCO`, for which the Potency entry in assay [1], in assay [2] and in assay [3] was “inactive” throughout.

For the compound `O=C(OCC1(COC(=O)c2cccnc2)CCCC(COC(=O)c2cccnc2)(COC(=O)c2cccnc2)C1O)c1cccnc1`, the Potency result in assay [1], in assay [2] and in assay [3] was “inactive” throughout.

For the compound `Cc1ccccc1N1CCN(CCc2nnc3n2CCCC3)CC1`, the Potency entry in assay [1], in assay [2] and in assay [3] was “inactive” in each case.

Turning to `O=C(CCCl)NCc1ccccc1`, the Potency entry in assay [1], in assay [2] and in assay [3] was “inactive” each time.

As for `O=C(/C=C/c1ccccc1)OCc1ccccc1`, the Potency entry in assay [1], in assay [2] and in assay [3] was “inactive” throughout.

Regarding `O=C(O)c1cccnc1`, the Potency result in assay [1], in assay [2] and in assay [3] was “inactive” in each case.

With `CCCOC(=O)c1ccccc1`, the Potency entry in assay [1], in assay [2] and in assay [3] was “inactive” each time.

In the case of `CC1CCN(CCCC(=O)c2ccc(F)cc2)CC1`, the Potency entry in assay [1], in assay [2] and in assay [3] was “inactive” each time.

Take `CS(=O)(=O)c1ccc([C@@H](O)[C@@H](CF)NC(=O)C(Cl)Cl)cc1`: the Potency result in assay [1], in assay [2] and in assay [3] was “inactive” throughout.

On to `CC(=O)Nc1ccc(C(=O)O)cc1`, for which the Potency entry in assay [1], in assay [2] and in assay [3] was “inactive” in each case.

On to `CCN(CC)C(C)CN1c2ccccc2Sc2ccccc21` (stereo unspecified), for which the Potency entry in assay [1], in assay [2] and in assay [3] was “inactive” in each case.

Regarding `CCN(CC)CC#CCOC(=O)C(O)(c1ccccc1)C1CCCCC1` (stereo unspecified), the Potency entry in assay [1], in assay [2] and in assay [3] was “inactive” in each case.

With `Cc1noc(NS(=O)(=O)c2ccc(N)cc2)c1C`, the Potency entry in assay [1], in assay [2] and in assay [3] was “inactive” in each case.

On to `C/C(=C(\CCO)SS/C(CCO)=C(\C)N(C=O)Cc1cnc(C)nc1N)N(C=O)Cc1cnc(C)nc1N`, for which the Potency result in assay [1], in assay [2] and in assay [3] was “inactive” in each case.

For `Cc1cc(O)c2ccccc2c1O`, the Potency result in assay [1] and in assay [3] was “inactive” each time.

Regarding `O=C(O)c1cc(=O)[nH]c(=O)[nH]1`, the Potency entry in assay [1], in assay [2] and in assay [3] was “inactive” throughout.
